According to PubChem BioAssay (NCATS):
Where “and” joins values, the source holds several entries; their conditions need not be identical. Identical values can stand only once. Results filed as inconclusive are left out. Calls of active or inactive are those of the source. Unless noted, the call rests on the fitted dose curve; in most records, active means well fitted curve in the direction sought with a large enough effect; inconclusive means small, poorly fitted or top-dose-only effect, or another doubt; inactive means no such curve, though single readings can be large; an effect the other way counts as inactive or inconclusive.

Assays:
[1] = target: Cytochrome P450 2C9 (Homo sapiens) (UniProt P11712); test: qHTS for inhibitors of CYP2C9 against the NCATS DSHEA and TCM libraries (AID 1919973); further: potency means the concentration at half of the fitted maximal effect
Summary of the method: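 Concentration-response screening with isoform-matched pro-luciferin substrates. The CYP reaction was initiated by NADPH regenerating solution and ran 30-45 min in darkness at room temperature.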

[2] = target: Cytochrome P450 1A2 (Homo sapiens) (UniProt P05177); test: qHTS for inhibitors of CYPIA2 against the NCATS DSHEA and TCM libraries (AID 1919976); further: potency means the concentration at half of the fitted maximal effect
Summary of the method: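 Enzyme and pro-luciferin substrate, or substrate alone as no-enzyme background, are pre-incubated with test samples for 15 min at room temperature. NADPH regeneration system (1x final) initiates a 30-45 min dark reaction; luciferase detection reagent follows before luminescence reading.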

[3] = target: Estrogen receptor (Homo sapiens) (UniProt P03372); test: qHTS assay for small molecule antagonists of estrogen receptor alpha signaling (AID 588513; active means well fitted curve in the direction sought with a large enough effect in the signal ratio, with a control signal flat, not every such curve was filed as active; the % refers to the signal ratio; further: on the % scale 0 is the no-effect control and ±100 the full control effect)
Summary of the method: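 Fluorescence from CCF4 substrate after 2 h at room temperature gave reporter activity; cells had been exposed to compound and 0.5nM 17-beta-estradiol for 18 h at 37 C. Hill-equation fitting yielded IC50 and maximal response.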

[4] = target: Peroxisome proliferator-activated receptor gamma (Homo sapiens) (UniProt P37231); test: qHTS assay for small molecule agonists of peroxisome proliferator-activated receptor gamma signaling (AID 588536; active means well fitted curve in the direction sought with a large enough effect in the signal ratio, with a control signal flat, not every such curve was filed as active; the % refers to the signal ratio;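 further: 0% = DMSO basal wells and 100% = rosiglitazone at 2 µM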)
Summary of the method: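 Using GeneBLAzer HEK293 cells, response was quantified by CCF4 fluorescence and normalized between basal DMSO (0%) and rosiglitazone 2 uM (100%); curves yielded half-maximal stimulation concentration and efficacy.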

[5] = qHTS assay for small molecule antagonists of retinoid X receptor alpha signaling (AID 588546; active means well fitted inhibition curve with a large enough effect in the signal ratio, with a control signal flat, not every such curve was filed as active; the % refers to the signal ratio;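 further: cells stimulated with 9-cis-retinoic acid as agonist; on the % scale 0 is the no-effect control and ±100 the full control effect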); conditions: HEK293T RXRa-UAS-bla, beta-lactamase ratio, antagonist mode; measured here: W530 green channel, cytotoxicity proxy
Summary of the method: (§1)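 Beta-lactamase reporter inhibition, read as CCF4 fluorescence ratio (ex 405, em 460/530 nm) after 2 h at RT. HEK293T UAS-bla cells, 2500/well, were stimulated with 9-cis-RA at 500 or 100 nM final alongside test compound for 18 h at 37 C.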

[6] = target: Retinoic acid receptor RXR-alpha (Homo sapiens) (UniProt P19793); test: as above; conditions: HEK293T RXRa-UAS-bla, beta-lactamase ratio, antagonist mode
Summary of the method: as §1

[7] = qHTS assay for small molecule activators of the p53 signaling pathway (AID 651743; active means well fitted activation curve with a large enough effect in the signal ratio, not every such curve was filed as active; the % refers to the signal ratio; further: series mostly up to about 92 µM; % of control where 0% means no effect); conditions: HCT-116 p53RE-bla, beta-lactamase FRET ratio, 16 h; activation: stronger effect = higher value
Summary of the method: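 Following 16 hours of compound exposure at 37 C, HCT-116 cells bearing the p53RE-bla reporter were loaded with LiveBLAzer B/G FRET substrate for 2 hours at room temperature and fluorescence intensity was recorded.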

[8] = qHTS assay for environmental chemicals that activate the Aryl hydrocarbon Receptor (AhR) signaling pathway (AID 651777); conditions: 1A2-DRE human hepatoma cells, luciferase, 24 h; activation: stronger effect = higher value; further: nearly all actives have a fitted effect of over 15% in size; further: potency means the concentration at half of the fitted maximal effect; on activation: % of control where 0% means no effect
Summary of the method: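 Measured luciferase activity, read 30 min after One-Glo addition at room temperature, from human hepatoma cells bearing a dioxin response element–CYP1A2 promoter reporter and exposed to compound for 24 hr at 37 C.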

[9] = target: Peroxisome proliferator-activated receptor alpha (Homo sapiens) (UniProt Q07869); test: qHTS assay for small molecule agonists of the peroxisome proliferator-activated receptor alpha (PPARalpha) signaling pathway (AID 651778); conditions: PathHunter PPARalpha complementation, chemiluminescence, 6 h; max response: stronger effect = higher value; further: potency means the concentration at half of the fitted maximal effect; on max response: % of control where 0% means no effect
Summary of the method: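 Enzyme-fragment complementation assay in which ligand-bound PPARalpha translocates and forms an active enzyme that generates chemiluminescence. Cells were plated overnight, exposed to compound for 6 hr at 37 C, and then given detection reagent for 60 min at room temperature.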

[10] = qHTS assay for small molecule agonists of the antioxidant response element (ARE) signaling pathway measured by Nrf2-dependant transcriptional activity - cell viability counter screen (AID 720653; active means well fitted curve in the direction sought with a large enough effect in the repeat runs; an effect the other way counts as inactive or inconclusive; further: on the % scale 0 is the no-effect control and ±100 the full control effect); conditions: ARE-bla HepG2 viability, CellTiter-Glo ATP luminescence, 16 h; max response: stronger effect = lower value
Summary of the method: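 ARE-bla HepG2 cells treated with compounds for 16 h at 37C; this counter screen measures viability as intracellular ATP by CellTiter-Glo luminescence after 30 min at room temperature.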

[11] = qHTS assay for cell viability of HEK293 cells (AID 743288); conditions: ATP luminescence (CellTiter-Glo), 18 h; max response: stronger effect = lower value; further: on the % scale 0 is the no-effect control and ±100 the full control effect; nearly all actives have a fitted effect of over 50% in size
Summary of the method: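 Viable-cell counts were inferred from luciferase-based ATP content in HEK293 cells seeded at 2,000/well, pre-incubated ≥5 h, then dosed with DMSO-solubilised compounds for 18 h at 37 C.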

[12] = target: Cytochrome P450 3A4 (Homo sapiens) (UniProt P08684); test: qHTS Assay for Inhibitors and Substrates of Cytochrome P450 3A4 (AID 884); further: series mostly up to about 57 µM; on the % scale 0 is the no-effect control and ±100 the full control effect; nearly all actives have a fitted effect of over 50% in size
Summary of the method: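 Luminescent readout of luciferin produced by CYP3A4 (20 nM) dealkylation of Luciferin-PPXE, 25 uM (its KM). NADPH-driven reaction ran 60 min at RT after 10 min compound preincubation; data scaled to 57 uM ketoconazole as 100% inhibition.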

Chain of Retinoic acid receptor RXR-alpha (Homo sapiens) (P19793 whole entry, looked up): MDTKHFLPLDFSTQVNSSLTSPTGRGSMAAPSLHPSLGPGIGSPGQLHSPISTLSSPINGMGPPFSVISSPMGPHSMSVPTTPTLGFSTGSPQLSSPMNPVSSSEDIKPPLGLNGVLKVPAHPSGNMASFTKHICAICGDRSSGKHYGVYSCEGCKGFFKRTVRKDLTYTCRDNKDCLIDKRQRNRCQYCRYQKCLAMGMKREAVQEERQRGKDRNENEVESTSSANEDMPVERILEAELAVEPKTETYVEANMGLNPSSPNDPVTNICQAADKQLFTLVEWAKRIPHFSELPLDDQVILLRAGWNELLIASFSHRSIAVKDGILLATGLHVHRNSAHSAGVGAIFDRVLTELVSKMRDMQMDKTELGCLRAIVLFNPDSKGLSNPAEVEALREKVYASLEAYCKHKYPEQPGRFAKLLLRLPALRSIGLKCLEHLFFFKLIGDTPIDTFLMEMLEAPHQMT
Chain of Peroxisome proliferator-activated receptor gamma (Homo sapiens) (P37231 whole entry, looked up): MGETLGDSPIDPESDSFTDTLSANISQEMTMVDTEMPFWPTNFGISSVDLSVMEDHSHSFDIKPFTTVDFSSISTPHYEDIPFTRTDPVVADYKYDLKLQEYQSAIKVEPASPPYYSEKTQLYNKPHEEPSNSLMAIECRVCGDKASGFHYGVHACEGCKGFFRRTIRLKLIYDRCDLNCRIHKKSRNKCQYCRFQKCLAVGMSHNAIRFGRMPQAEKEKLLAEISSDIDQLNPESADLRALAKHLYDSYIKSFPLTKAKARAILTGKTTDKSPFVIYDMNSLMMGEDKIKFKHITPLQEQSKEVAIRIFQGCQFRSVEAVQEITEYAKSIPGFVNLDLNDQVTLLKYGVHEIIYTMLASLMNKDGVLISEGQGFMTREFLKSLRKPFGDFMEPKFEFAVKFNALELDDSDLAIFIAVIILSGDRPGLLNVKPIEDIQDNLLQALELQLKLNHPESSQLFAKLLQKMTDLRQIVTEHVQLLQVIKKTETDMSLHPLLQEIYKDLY
Chain of Peroxisome proliferator-activated receptor alpha (Homo sapiens) (Q07869 whole entry, looked up, the tested form may be a part): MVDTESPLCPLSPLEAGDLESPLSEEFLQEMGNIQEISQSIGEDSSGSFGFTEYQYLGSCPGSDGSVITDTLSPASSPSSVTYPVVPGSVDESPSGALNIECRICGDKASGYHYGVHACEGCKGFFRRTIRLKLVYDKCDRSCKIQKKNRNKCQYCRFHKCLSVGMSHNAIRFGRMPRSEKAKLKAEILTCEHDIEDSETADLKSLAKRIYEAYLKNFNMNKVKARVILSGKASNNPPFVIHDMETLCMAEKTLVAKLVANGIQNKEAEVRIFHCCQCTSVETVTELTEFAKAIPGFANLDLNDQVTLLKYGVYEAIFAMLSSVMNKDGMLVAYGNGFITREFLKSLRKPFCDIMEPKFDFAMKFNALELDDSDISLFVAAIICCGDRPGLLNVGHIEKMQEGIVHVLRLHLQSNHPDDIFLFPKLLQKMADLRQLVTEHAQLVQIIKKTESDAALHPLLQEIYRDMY
Chain of Cytochrome P450 2C9 (Homo sapiens) (P11712 whole entry, looked up, canonical isoform): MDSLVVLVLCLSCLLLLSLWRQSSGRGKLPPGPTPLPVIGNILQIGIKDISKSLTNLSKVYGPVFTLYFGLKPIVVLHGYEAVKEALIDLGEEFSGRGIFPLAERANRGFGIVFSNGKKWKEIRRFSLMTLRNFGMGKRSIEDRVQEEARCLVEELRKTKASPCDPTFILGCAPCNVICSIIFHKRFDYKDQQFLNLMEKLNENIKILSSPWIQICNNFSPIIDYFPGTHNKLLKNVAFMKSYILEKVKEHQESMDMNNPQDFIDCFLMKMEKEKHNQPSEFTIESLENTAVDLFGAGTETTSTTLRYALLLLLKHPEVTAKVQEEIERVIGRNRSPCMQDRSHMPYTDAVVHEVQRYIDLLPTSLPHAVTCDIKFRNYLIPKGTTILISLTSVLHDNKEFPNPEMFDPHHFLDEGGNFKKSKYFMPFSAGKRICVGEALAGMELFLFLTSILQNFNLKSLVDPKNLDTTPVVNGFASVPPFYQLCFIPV
Chain of Estrogen receptor (Homo sapiens) (P03372 whole entry, looked up): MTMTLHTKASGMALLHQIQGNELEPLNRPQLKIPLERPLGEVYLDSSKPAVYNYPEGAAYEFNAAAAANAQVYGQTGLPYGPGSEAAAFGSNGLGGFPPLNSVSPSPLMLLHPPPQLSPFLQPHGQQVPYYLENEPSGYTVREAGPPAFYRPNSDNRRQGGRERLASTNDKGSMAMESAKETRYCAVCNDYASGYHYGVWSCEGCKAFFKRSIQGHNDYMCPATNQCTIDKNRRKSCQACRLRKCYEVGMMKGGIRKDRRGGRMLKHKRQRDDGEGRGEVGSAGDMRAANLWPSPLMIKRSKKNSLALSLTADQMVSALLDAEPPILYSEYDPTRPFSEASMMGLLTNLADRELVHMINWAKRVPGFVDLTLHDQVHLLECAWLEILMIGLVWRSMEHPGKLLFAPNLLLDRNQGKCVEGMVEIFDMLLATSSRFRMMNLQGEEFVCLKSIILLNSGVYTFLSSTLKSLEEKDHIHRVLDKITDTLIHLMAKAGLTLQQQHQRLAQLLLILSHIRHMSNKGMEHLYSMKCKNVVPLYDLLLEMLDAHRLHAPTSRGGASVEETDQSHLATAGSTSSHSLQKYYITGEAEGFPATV
Chain of Cytochrome P450 3A4 (Homo sapiens) (P08684 whole entry, looked up): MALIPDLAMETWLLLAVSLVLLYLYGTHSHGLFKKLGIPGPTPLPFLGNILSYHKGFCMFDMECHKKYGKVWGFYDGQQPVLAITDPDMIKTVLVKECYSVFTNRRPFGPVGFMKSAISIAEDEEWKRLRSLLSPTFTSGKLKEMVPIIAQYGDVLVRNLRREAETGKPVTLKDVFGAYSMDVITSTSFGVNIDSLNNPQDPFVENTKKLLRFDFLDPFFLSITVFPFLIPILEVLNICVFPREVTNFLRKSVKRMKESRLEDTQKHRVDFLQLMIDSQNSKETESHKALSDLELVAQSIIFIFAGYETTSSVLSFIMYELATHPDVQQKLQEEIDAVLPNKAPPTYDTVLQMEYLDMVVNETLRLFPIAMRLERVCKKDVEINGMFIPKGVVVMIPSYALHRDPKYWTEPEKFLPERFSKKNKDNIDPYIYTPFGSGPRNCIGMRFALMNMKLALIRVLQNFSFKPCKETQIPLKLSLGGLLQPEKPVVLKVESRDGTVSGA
Chain of Cytochrome P450 1A2 (Homo sapiens) (P05177 whole entry, looked up): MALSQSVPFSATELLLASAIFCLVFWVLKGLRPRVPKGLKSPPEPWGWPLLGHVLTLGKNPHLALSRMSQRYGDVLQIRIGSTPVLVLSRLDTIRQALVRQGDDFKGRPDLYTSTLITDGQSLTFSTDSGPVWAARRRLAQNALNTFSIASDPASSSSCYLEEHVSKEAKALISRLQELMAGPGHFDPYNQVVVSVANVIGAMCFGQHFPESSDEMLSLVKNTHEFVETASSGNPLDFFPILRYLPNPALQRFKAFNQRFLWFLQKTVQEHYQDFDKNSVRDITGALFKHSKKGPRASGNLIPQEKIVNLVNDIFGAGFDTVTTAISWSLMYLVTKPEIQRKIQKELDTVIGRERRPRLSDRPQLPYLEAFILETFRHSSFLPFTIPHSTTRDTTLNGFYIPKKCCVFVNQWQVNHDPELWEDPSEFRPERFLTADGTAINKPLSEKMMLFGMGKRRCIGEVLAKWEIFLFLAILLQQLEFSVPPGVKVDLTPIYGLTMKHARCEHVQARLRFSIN

Question: Which Potency [1] does the source give for O[C@@H]1[C@@H](O)[C@H](OC/C=C/c2ccccc2)O[C@H](CO[C@@H]2OC[C@H](O)[C@H](O)[C@H]2O)[C@H]1O here?
Answer: Its Potency is “inactive”.

Question: And the Potency [2]?
Answer: The Potency was “inactive”.

Question: For CC1(C)CC[C@]2(C(=O)O)CC[C@]3(C)C(=CCC4[C@@]5(C)CC[C@H](O)[C@@](C)(CO)C5CC[C@]43C)[C@H]2C1 (stereo partly drawn), which Potency [1] is on record?
Answer: The Potency was “inactive”.

Question: Which Potency [1] does the source give for CC1=CCC(=C(C)C)CC1 here?
Answer: Its Potency is “inactive”.

Question: What about the Potency [2] of the same molecule?
Answer: Its Potency is “inactive”.

Question: For CC1(C)CC[C@]2(C(=O)O)CC[C@]3(C)C(=CCC4[C@@]5(C)CC[C@@H](O)C(C)(C)C5CC[C@]43C)C2C1 (stereo partly drawn), which Potency [2] is on record?
Answer: The Potency was “inactive”.

Question: With O=C(O)CC(O)(C(=O)O)C(O)C(=O)O (stereo not drawn) as the molecule, how does the Potency [1] read?
Answer: The Potency was “inactive”.

Question: For C=C1C[C@@]23CC[C@H]4[C@@](C)(CCC[C@@]4(C)C(=O)O[C@@H]4O[C@H](CO)[C@@H](O)[C@H](O)[C@H]4O)[C@@H]2CC[C@]1(O[C@@H]1O[C@H](CO)[C@@H](O)[C@H](O[C@@H]2O[C@H](CO)[C@@H](O)[C@H](O)[C@H]2O)[C@H]1O[C@@H]1O[C@@H](C)[C@H](O)[C@@H](O)[C@H]1O)C3, which Potency [1] is on record?
Answer: The Potency was “inactive”.

Question: With CC1=CCC(O)(C(C)C)CC1 (stereo not drawn) as the molecule, how does the Potency [2] read?
Answer: Its Potency is “inactive”.

Question: For CCCCCCCCCC=O, which Potency [1] is on record?
Answer: The Potency was “inactive”.

Question: Which Potency [1] does the source give for O=C(OC[C@H]1O[C@@H](OC(=O)c2cc(O)c(O)c(O)c2)[C@H](OC(=O)c2cc(O)c(O)c(O)c2)[C@@H](OC(=O)c2cc(O)c(O)c(O)c2)[C@@H]1O)c1cc(O)c(O)c(O)c1 here?
Answer: Its Potency is 3.16 µM (active).

Question: For CCCCCCC/C=C/C(=O)CCc1ccc(O)c(OC)c1, which Potency [1] is on record?
Answer: The Potency was 25.1 µM (active).

Question: What about the Potency [2] of the same molecule?
Answer: Its Potency is 25.1 µM (active).

Question: With C=C1CC[C@H](O)C/C1=C\C=C1/CCC[C@]2(C)[C@@H]([C@H](C)CC[C@H](C)C(C)C)CC[C@@H]12 as the molecule, how does the Potency [2] read?
Answer: The Potency was “inactive”.

Question: For Cc1ccc(C(C)C)cc1, which Potency [2] is on record?
Answer: The Potency was “inactive”.

Question: Which Potency [1] does the source give for COc1ccc(-c2coc3cc(O[C@@H]4O[C@H](CO)[C@@H](O)[C@H](O)[C@H]4O)ccc3c2=O)cc1 here?
Answer: The Potency was “inactive”.

Question: With C[C@@H]1OC(O[C@H]2[C@H](O)[C@@H](O)[C@H](OC[C@H]3O[C@@H](OC(=O)[C@]45CCC(C)(C)C[C@@H]4C4=CCC6[C@@]7(C)CC[C@H](OC8OC[C@H](O)[C@H](O)[C@H]8OC8O[C@@H](C)[C@H](O)[C@@H](O)[C@H]8O)[C@@](C)(CO)C7CC[C@@]6(C)[C@]4(C)CC5)[C@H](O)[C@@H](O)[C@@H]3O)O[C@@H]2CO)[C@H](O)[C@H](O)[C@H]1O (stereo partly drawn) as the molecule, how does the Potency [1] read?
Answer: Its Potency is “inactive”.

Question: Which Potency [3] does the source give for C=CC(C)(CCC=C(C)C)OC(C)=O (stereo not drawn) here?
Answer: Its Potency is “inactive”.

Question: And the outcome [4]?
Answer: Its outcome is “inactive”.

Question: And the max response [5]?
Answer: Its max response is -5.27%.

Question: And the max response [6]?
Answer: Its max response is -7.97% (inactive).

Question: What about the activation [7] of the same molecule?
Answer: Its activation is -1.51% (inactive).

Question: And the activation [8]?
Answer: Its activation is 3.8% (inactive).

Question: What about the max response [9] of the same molecule?
Answer: The max response was -0.802% (inactive).

Question: And the max response [10]?
Answer: The max response was -13.5% (inactive).

Question: And the max response [11]?
Answer: The max response was -14.2% (inactive).

Question: And the Potency [2]?
Answer: The Potency was “inactive”.

Question: For CC(C)c1ccc(C=O)cc1, which Potency [2] is on record?
Answer: Its Potency is “inactive”.

Question: With O=c1cc(-c2ccc(O)cc2)oc2cc(O[C@@H]3O[C@H](CO)[C@@H](O)[C@H](O)[C@H]3O[C@@H]3OC[C@](O)(CO)[C@H]3O)cc(O)c12 as the molecule, how does the Potency [1] read?
Answer: Its Potency is 8.91 µM (active).

Question: And the Potency [2]?
Answer: The Potency was “inactive”.

Question: For CC(=O)O[C@H]1[C@H](O[C@H]2CC[C@]34C[C@]35CC[C@]3(C)[C@@H]([C@@]6(C)CC[C@@H](C(C)(C)O)O6)[C@@H](O)C[C@@]3(C)[C@@H]5C[C@H](O[C@@H]3O[C@H](CO)[C@@H](O)[C@H](O)[C@H]3O)[C@H]4C2(C)C)OC[C@@H](O)[C@@H]1O, which Potency [1] is on record?
Answer: The Potency was “inactive”.

Question: Which Potency [12] does the source give for COc1ccc(/C=C/c2cc(OC)cc(=O)o2)cc1 here?
Answer: Its Potency is “inactive”.

Question: What about the Potency [3] of the same molecule?
Answer: The Potency was “inactive”.

Question: What about the outcome [4] of the same molecule?
Answer: Its outcome is “inactive”.

Question: And the max response [5]?
Answer: The max response was 19.1%.

Question: And the max response [6]?
Answer: Its max response is -3.53% (inactive).

Question: What about the activation [7] of the same molecule?
Answer: Its activation is 10.5% (inactive).

Question: What about the Potency [8] of the same molecule?
Answer: Its Potency is 10 µM (active).

Question: What about the max response [9] of the same molecule?
Answer: The max response was 9.34% (inactive).

Question: What about the max response [10] of the same molecule?
Answer: Its max response is 11.1% (inactive).

Question: And the max response [11]?
Answer: Its max response is -19.9% (inactive).

Question: What does the source list for O=Cc1ccccc1O?
Answer: Potency [1]: inactive; Potency [2]: inactive

Question: With O=C(O)[C@H]1O[C@@H](Oc2c(-c3ccc(O)c(O)c3)oc3cc(O)cc(O)c3c2=O)[C@H](O)[C@@H](O)[C@@H]1O as the molecule, how does the Potency [1] read?
Answer: The Potency was 14.1 µM (active).

Question: Which Potency [1] does the source give for C=C/C(C)=C/C/C=C(\C)CCC=C(C)C here?
Answer: Its Potency is 35.5 µM (active).

Question: With CCCCCCCCCCCCCC(=O)O as the molecule, how does the Potency [12] read?
Answer: The Potency was “inactive”.

Question: And the Potency [3]?
Answer: Its Potency is “inactive”.

Question: And the outcome [4]?
Answer: The outcome was “inactive”.

Question: And the max response [5]?
Answer: The max response was 9.83% and 0.375%.

Question: What about the max response [6] of the same molecule?
Answer: The max response was -6.83% (inactive) and -2.87% (inactive).

Question: And the activation [7]?
Answer: The activation was -1.59% (inactive) and 5.08% (inactive).

Question: What about the activation [8] of the same molecule?
Answer: The activation was -0.758% (inactive) and 0.233% (inactive).

Question: And the Potency [9]?
Answer: The Potency was 22.4 µM (active).

Question: What about the max response [10] of the same molecule?
Answer: Its max response is 1.31% (inactive) and -9.4% (inactive).

Question: And the max response [11]?
Answer: The max response was 2.25% (inactive) and -11.5% (inactive).

Question: With C=C(C)C1CC=C(C)C(O)C1 (stereo not drawn) as the molecule, how does the Potency [12] read?
Answer: The Potency was “inactive”.

Question: And the Potency [3]?
Answer: The Potency was “inactive”.

Question: What about the outcome [4] of the same molecule?
Answer: The outcome was “inactive”.

Question: And the max response [5]?
Answer: Its max response is -6.28%.

Question: What about the max response [6] of the same molecule?
Answer: The max response was 5.08% (inactive).

Question: What about the activation [7] of the same molecule?
Answer: Its activation is -1.04% (inactive).

Question: And the activation [8]?
Answer: Its activation is -0.5% (inactive).

Question: And the max response [9]?
Answer: The max response was -4.25% (inactive).

Question: And the max response [10]?
Answer: Its max response is -2.07% (inactive).

Question: And the max response [11]?
Answer: Its max response is 0.258% (inactive).

Question: With Oc1cc(O)c2c(c1)O[C@@H](c1cc(O)c(O)c(O)c1)[C@H](O)C2 as the molecule, how does the Potency [2] read?
Answer: The Potency was 3.55 µM (active).

Question: With CCCCCC(=O)O as the molecule, how does the Potency [1] read?
Answer: Its Potency is “inactive”.

Question: What about the Potency [2] of the same molecule?
Answer: The Potency was “inactive”.
